Laboratory results as given in PubChem BioAssay (Tox21).
Values joined by “and” are separate entries in the source; they are usually repeats but may differ in a detail not shown here. Identical values can stand only once. Results filed as inconclusive are left out. Active and inactive are the calls of the source. Unless noted, the call rests on the fitted dose curve; in most records, active means well fitted curve in the direction sought with a large enough effect in the repeat runs; inconclusive means weak or mixed curves; inactive means no such curve, though single readings can be large; an effect the other way counts as inactive or inconclusive.

How the values were obtained:
[1] = A CellTox Green Cytotoxicity Assay to monitor cytotoxicity in HepG2 cells - 8 hour (AID 1224890); further: nearly all actives have a fitted effect of over 45% in size; further: potency means the concentration at half of the fitted maximal effect
Outline: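 Read-out is fluorescence of a cyanine dye excluded from live cells that stains DNA of dead HepG2 cells, with signal proportional to cytotoxicity. Plates were read at 0, 8, 16, 24, 32 and 40 h after compound addition.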

[2] = qHTS assay to identify small molecule antagonists of the estrogen receptor alpha (ER-alpha) signaling pathway using the BG1 cell line in the presence of 0.1 nM 17-beta-estradiol - cell viability counter screen (AID 1259241); further: nearly all actives have a fitted effect of over 40% in size
Outline: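 Measures cytotoxicity alongside the ER-alpha antagonist readout: VM7Luc4E2 cells, charcoal-stripped serum, 0.1 nM 17beta-estradiol final, 22 hr compound incubation at 37C, CellTiter-Fluor fluorescence.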

[3] = qHTS assay to identify small molecule antagonists of the androgen receptor (AR) signaling pathway using the MDA cell line in the presence of 0.5 nM R1881 - cell viability counter screen (AID 1259242); further: nearly all actives have a fitted effect of over 45% in size
Outline: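 Counter screen for cytotoxicity run in the same wells as the AR antagonist reporter screen: MDA-kb2 cells were treated 16 hr with test compounds and 0.5 nM R1881, then live-cell protease activity was measured by fluorescence.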

[4] = qHTS assay to identify small molecule phospholipidosis (PLD) inducers (AID 1259344; active means well fitted curve in the direction sought with a large enough effect; an effect the other way counts as inactive or inconclusive)
Outline: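 Quantitative HTS in HepG2: compound plus LipidTOX Red dye for 24 h, paraformaldehyde fixation with Hoechst 33342, widefield high-content imaging; amiodarone as positive and DMSO as negative control.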

[5] = qHTS assay to identify small molecule HDAC inhibitors (AID 1259364); further: top concentration of the series differs between compounds; nearly all actives have a fitted effect of over 45% in size
Outline: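 Luminescence from a cell-permeant luminogenic class I/II HDAC substrate reports endogenous deacetylase activity in intact HCT-116 cells treated with compounds for 2 h.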

[6] = qHTS assay to identify small molecule HDAC inhibitors - cell viability counter screen (AID 1259365); further: series mostly up to about 92 µM; nearly all actives have a fitted effect of over 50% in size
Outline: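 Following a 2hr exposure of overnight-plated wild-type HCT-116 cells to DMSO-delivered compounds, CellTiter-Glo was added and luminescence recorded after 30min at room temperature.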

[7] = qHTS assay to identify small molecule agonists of the sonic hedgehog signaling (Shh) pathway - cell viability counter screen (AID 1259366); further: nearly all actives have a fitted effect of over 50% in size; further: potency means the concentration at half of the fitted maximal effect
Outline: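 After a 4hr attachment at 37C, NIH/3T3 cells bearing an integrated Gli1-driven luciferase reporter were dosed with compounds. Treatment lasted 24hr, with the final hour including CellTiter-Fluor for a fluorescence viability measurement.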

[8] = qHTS assay to identify small molecule antagonists of the sonic hedgehog signaling (Shh) pathway - cell viability counter screen (AID 1259367); further: nearly all actives have a fitted effect of over 55% in size
Outline: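 Seed 3T3 Gli1-Luc cells at 2,000 per well; incubate 4 hr; add compound in DMSO, then conditioned medium; incubate at 37C with 5% CO2; add CellTiter-Fluor after 23 hr; read fluorescence 1 hr later.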

[9] = qHTS assay to identify small molecule agonists of the sonic hedgehog signaling (Shh) pathway (AID 1259368; calls by dose curve;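 further: NIH/3T3-derived 3T3Gli1-Luc cells carrying a stable Gli1-driven firefly luciferase reporter; series mostly up to about 92 µM; nearly all actives have a fitted effect of over 15% in size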)
Outline: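 3T3Gli1-Luc (NIH/3T3 clone, stable Gli1-Luc); 4 hr pre-incubation, then cpd in DMSO 24 hr, 37 C/5% CO2; luciferase reagent 30 min RT; luminescence.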

[10] = qHTS assay to identify small molecule antagonists of the sonic hedgehog signaling (Shh) pathway (AID 1259369; calls by dose curve; further: nearly all actives have a fitted effect of over 45% in size; further: potency means the concentration at half of the fitted maximal effect)
Outline: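 3T3Gli1-Luc, conditioned-medium-stimulated, 24hr cpd, 37C/5% CO2; Gli1-driven firefly Luc luminescence after 30min RT with luciferase reagent. Cells plated 4hr before cpd.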

[11] = target: Estrogen receptor beta (Homo sapiens) (UniProt Q92731); assay: qHTS assay to identify small molecule agonists of the estrogen receptor beta (ER-beta) signaling pathway (AID 1259377; active means well fitted activation curve with a large enough effect in the signal ratio in the repeat runs, not every such curve was filed as active; the % refers to the signal ratio; further: potency means the concentration at half of the fitted maximal effect)
Chain of Estrogen receptor beta (Homo sapiens) (Q92731 whole entry, looked up): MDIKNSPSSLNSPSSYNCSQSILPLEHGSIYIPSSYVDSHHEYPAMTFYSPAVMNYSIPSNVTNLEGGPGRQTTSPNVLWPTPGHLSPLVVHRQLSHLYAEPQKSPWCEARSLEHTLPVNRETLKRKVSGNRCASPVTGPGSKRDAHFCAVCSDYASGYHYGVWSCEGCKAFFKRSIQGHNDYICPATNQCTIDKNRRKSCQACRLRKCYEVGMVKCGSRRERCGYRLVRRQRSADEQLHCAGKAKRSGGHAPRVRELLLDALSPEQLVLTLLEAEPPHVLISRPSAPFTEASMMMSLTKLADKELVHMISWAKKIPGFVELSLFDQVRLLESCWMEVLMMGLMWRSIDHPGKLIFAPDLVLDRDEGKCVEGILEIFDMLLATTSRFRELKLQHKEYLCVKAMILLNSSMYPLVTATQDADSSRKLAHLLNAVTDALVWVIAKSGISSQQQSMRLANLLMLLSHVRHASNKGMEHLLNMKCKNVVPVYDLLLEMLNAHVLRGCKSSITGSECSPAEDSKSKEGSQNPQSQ
Outline: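 In HEK293T cells bearing a UAS-beta-lactamase reporter under ER-beta control, DMSO-delivered compounds were incubated for 16 hr at 37C. Activity was detected as fluorescence 2 hours after LiveBLAzer B/G FRET substrate addition.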

[12] = target: Estrogen receptor beta (Homo sapiens) (UniProt Q92731); assay: qHTS assay to identify small molecule antagonists of the estrogen receptor beta (ER-beta) signaling pathway (AID 1259378; active means well fitted inhibition curve with a large enough effect in the signal ratio in the repeat runs, not every such curve was filed as active; the % refers to the signal ratio)
Outline: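 ER-beta-UAS-bla HEK293T cells in 2% charcoal-stripped FBS medium treated with compound plus 1nM final 17-beta-estradiol for 16 hr at 37C. Beta-lactamase reporter read by FRET substrate fluorescence after 2 hours at room temperature.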

[13] = qHTS assay to identify small molecule agonists of the androgen receptor (AR) signaling pathway in the presence of an antagonist - cell viability counter screen (AID 1259379);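 further: MDA-kb2 human breast cancer cells carrying an MMTV luciferase reporter; series mostly up to about 92 µM; nearly all actives have a fitted effect of over 25% in size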
Outline: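 Cells: MDA-kb2 (MMTV-luc, AR and GR elements), 3,000/well, 5 hr settle. Added: nilutamide 3.0uM final, then compounds (15 conc.). Incubation: 16 hr, 37C, no CO2. Read-out: CellTiter-Fluor, 1 hr, fluorescence.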

[14] = qHTS assay to identify small molecule agonists of the estrogen receptor beta (ER-beta) signaling pathway - cell viability counter screen (AID 1259380); further: nearly all actives have a fitted effect of over 30% in size; further: potency means the concentration at half of the fitted maximal effect
Outline: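 HEK293T ER-beta-UAS-bla; 2% CS-FBS; 6 hr pre-plate, 16 hr cpd at 37C/5% CO2; LiveBLAzer read first, then CellTiter-Glo 30 min RT, luminescence.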

[15] = qHTS assay to identify small molecule antagonists of the estrogen receptor beta (ER-beta) signaling pathway - cell viability counter screen (AID 1259382); further: series mostly up to about 92 µM; nearly all actives have a fitted effect of over 55% in size
Outline: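 Cells: ER-beta-UAS-bla HEK293T, 2,000/well, 2% CS-FBS, 6 hr settle. Cpd + E2 (1nM final), 16 hr, 37C/5% CO2. Bla FRET substrate 2 hr RT, then CellTiter-Glo 30 min RT, luminescence.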

[16] = target: Estrogen receptor (Homo sapiens) (UniProt P03372); assay: qHTS assay to identify small molecule agonists of the estrogen receptor alpha (ER-alpha) signaling pathway in the presence of an antagonist (AID 1259383; calls by dose curve; further: nearly all actives have a fitted effect of over 15% in size; further: potency means the concentration at half of the fitted maximal effect; on activation: top concentration of the series differs between compounds)
Chain of Estrogen receptor (Homo sapiens) (P03372 whole entry, looked up): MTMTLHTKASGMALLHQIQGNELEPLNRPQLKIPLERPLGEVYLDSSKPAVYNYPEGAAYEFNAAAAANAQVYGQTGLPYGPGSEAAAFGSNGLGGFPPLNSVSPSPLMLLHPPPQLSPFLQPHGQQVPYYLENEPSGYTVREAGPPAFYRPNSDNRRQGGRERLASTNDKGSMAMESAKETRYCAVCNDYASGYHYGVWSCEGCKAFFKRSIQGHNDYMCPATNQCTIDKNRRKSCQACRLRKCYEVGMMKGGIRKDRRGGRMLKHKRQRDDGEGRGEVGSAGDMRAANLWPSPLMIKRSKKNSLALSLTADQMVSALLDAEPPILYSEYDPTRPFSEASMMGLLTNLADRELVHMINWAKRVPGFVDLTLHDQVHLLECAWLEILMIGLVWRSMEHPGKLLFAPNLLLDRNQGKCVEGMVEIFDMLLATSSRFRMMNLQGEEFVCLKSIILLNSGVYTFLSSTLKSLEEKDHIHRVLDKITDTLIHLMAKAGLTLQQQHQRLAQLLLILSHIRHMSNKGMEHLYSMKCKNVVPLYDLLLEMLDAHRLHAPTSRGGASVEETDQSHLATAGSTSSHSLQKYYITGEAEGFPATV
Outline: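 VM7Luc4E2, endog. ER-alpha + 4×ERE-luc; charcoal-stripped FBS, phenol red-free, 5 d; 24hr plating; +10.0nM ICI-182,780 (final); cpds 15 conc, 22hr, 37C/5% CO2; ONE-Glo luminescence.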

[17] = qHTS assay to identify small molecule agonists or antagonists of the thyroid stimulating hormone receptor (TSHR) signaling pathway - wild type cell line counter screen (AID 1259384; calls by dose curve)
Outline: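 Wild-type Hek293 cells, 800/well, 18 h at 37C, then compound with Ro20-1724 for 30 min RT. cAMP by HTRF (cAMP-d2/anti-cAMP cryptate), 1 h RT, fluorescence read. 15 concentrations, triplicates.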

[18] = target: Estrogen receptor (Homo sapiens) (UniProt P03372); assay: qHTS assay to identify small molecule antagonists of the estrogen receptor alpha (ER-alpha) signaling pathway using the BG1 cell line in the presence of 0.1 nM 17-beta-estradiol (AID 1259244); further: nearly all actives have a fitted effect of over 50% in size
Outline: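 Cells: VM7Luc4E2, endogenous ER-alpha, 4x ERE-luc stable. Pre-culture 5 d, phenol red-free, charcoal-stripped FBS. Plated 24 h, compound + E2 0.1 nM final, 22 h 37C/5% CO2. Readout ONE-Glo luminescence.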
On the % scale 0 is the no-effect control and ±100 the full control effect.

CC(C)=CCC/C(C)=C/CC/C(C)=C/CCC(=O)OC/C=C(\C)CCC=C(C)C
inactive: Potency [1] | Potency [2] | Potency [3] | PLD induction [4] -0.0635% [at 1.53 µM] | Potency [5] | Potency [6] | Potency [7] | Potency [8] | Potency [9] | Potency [10] | Potency [11] | Potency [12] | Potency [13] | Potency [14] | Potency [15] | Potency [16]

C[C@]12CC[C@@H]3c4ccc(O)cc4CC[C@H]3[C@@H]1CC[C@@H]2OC(=O)CCC1CCCC1
inactive: Potency [2] | Potency [3] | Potency [4] | Potency [5] | Potency [6] | Potency [8] | Potency [9] | Potency [13] | Potency [15] | outcome [17]
active: Potency [1] 49 µM | Potency [7] 54.5 µM | Potency [10] 13.3 µM | Potency [11] 2.2 nM and 2.7 nM | Potency [14] 61.1 µM and 29.8 µM | Potency [16] 4.9 nM and 4.2 nM

N#[N+]c1ccc2c(S(=O)(=O)[O-])cccc2c1O
inactive: Potency [1] | Potency [2] | Potency [3] | Potency [18] | Potency [6] | Potency [8] | Potency [9] | Potency [10] | Potency [14] | Potency [15] | Potency [16]

Cc1ccc(C(C)(C)O)cc1
inactive: Potency [1] | Potency [2] | Potency [3] | Potency [18] | Potency [5] | Potency [6] | Potency [7] | Potency [8] | Potency [10] | Potency [11] | Potency [12] | Potency [13] | Potency [14] | Potency [15] | Potency [16] | outcome [17]

COc1cc(N)c(Cl)cc1C(=O)NC1CCN(CCCOc2ccc(F)cc2)CC1OC (centres undefined)
active: Potency [10] 2.66 µM | Potency [14] 5.96 µM
inactive: Potency [1] | Potency [2] | Potency [3] | Potency [4] | Potency [5] | Potency [6] | Potency [8] | Potency [9] | Potency [15] | Potency [16] | outcome [17]

c1ccc2sc(SN(C3CCCCC3)C3CCCCC3)nc2c1
inactive: Potency [1] | Potency [2] | Potency [3] | Potency [18] | Potency [5] | Potency [6] | Potency [8] | Potency [10] | Potency [11] | Potency [12] | Potency [13] | Potency [14] | Potency [15] | Potency [16] | outcome [17]

FC(F)(F)c1ccccc1Cl
inactive: Potency [1] | Potency [2] | Potency [3] | Potency [18] | Potency [5] | Potency [6] | Potency [8] | Potency [10] | Potency [11] | Potency [13] | Potency [14] | Potency [15] | Potency [16]

CC(O)c1ccccc1 (centres undefined)
inactive: Potency [1] | Potency [2] | Potency [3] | Potency [18] | Potency [5] | Potency [6] | Potency [8] | Potency [9] | Potency [10] | Potency [11] | Potency [13] | Potency [14] | Potency [15] | Potency [16] | outcome [17]

C=C/C(C)=C/C/C=C(\C)CCC=C(C)C
active: Potency [10] 27.3 µM
inactive: Potency [1] | Potency [2] | Potency [3] | Potency [18] | Potency [5] | Potency [7] | Potency [8] | Potency [9] | Potency [11] | Potency [13] | Potency [15] | Potency [16] | outcome [17]

CC(=O)c1cc2ccccc2s1
inactive: Potency [1] | Potency [2] | Potency [3] | Potency [18] | Potency [5] | Potency [6] | Potency [7] | Potency [8] | Potency [10] | Potency [11] | Potency [13] | Potency [14] | Potency [15] | Potency [16] | outcome [17]
